We go through 40 sequences from the supplement of paper PMC6555819.

The first experiment has as its system FXR:RXRa (NR concentration 270 nM, RXRa partner concentration 90 nM). The experiment in a line: PBM binding z-score (relative to random genomic background probes); higher = stronger binding; sequences stand for … in GC…GCGATTGACAGCGTAGAATGAAGG
Put shortly:
(§1)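 Custom Agilent 4×180K protein-binding microarrays carried double-stranded probes, each with a 34-nt variable region. These regions held direct-repeat seeds, single-nucleotide variants, half-site ablations and random human genomic background sequences. Ligand-free nuclear receptor dimers were incubated on the arrays for 1 h, antibodies against each partner (one per run) detected binding, and scanned fluorescence was regression-normalized. Binding z-scores take the random background probes as reference.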
Take GCAGACAGGTGAAACGCAGATAACTCAGGGTGGC: the PBM binding z-score is -0.337.

In turn, AGAATGAGGTTAAGATCACGGAAACAGAATACAT displayed a PBM binding z-score of 2.44.

ATCGAAAGGTCGTAGGTGAGTATACCCACCCGAA returned a PBM binding z-score of 5.3.

Sequence CCTATTAGTCGACCATAAGGGCAACCGAAGCTCG yielded a PBM binding z-score of 0.245.

With ACAGACAGGTGATGGAGGTAACTCAGGCTATCAT, the PBM binding z-score was -0.104.

TCTAGCAGGCCAGAGGGTCACTCCAGAGGTACGG returned a PBM binding z-score of 0.862.

Sequence AGAACTAGGGCACGCTGAGTTGATAGCAGAGTAG showed a PBM binding z-score of -0.159.

CGTCAAAGTTCAAGGTAACTTAACAGAAAGCAGC registered a PBM binding z-score of 6.07.

As for CCTAGCAGGCCAAACTGGGTCACTCAAGGCTTGA, the PBM binding z-score was found to be 0.705.

In turn, TAAATGAGGTTATAAGATCAGGGAACGTTGCAAA showed a PBM binding z-score of 1.94.

As for CCTACTGGGCCACGAAAGGTCATTAATTCAGTGA, the PBM binding z-score is 3.16.

With GCTGCTAGGTCAACTGATGGACAGCTAAAGCTCG, the PBM binding z-score is 3.98.

Take AATCGGAGGACAAAGGTCAGAGCTACGCCAGTGA: the PBM binding z-score came out at 4.21.

TCGAGTAGGTTAGTCGGGGCATTCAGCCAACATA had a PBM binding z-score of -0.132.

TCATATAGGTAAACAGGTGAAATTCCGTAAGTTA: the PBM binding z-score was found to be 1.25.

As to CGAACTAGGTCATCCAGGACAGTGAGTACATTGA, the PBM binding z-score was 4.32.

In turn, ATACCAAGGTGATCGTGAGGTCGCTGATACTAAC came in with a PBM binding z-score of 1.23.

The sequence TCGAGTAGGTTCGTCGGGGCATTCAGCCAACATA had a PBM binding z-score of 0.282.

The sequence TAGCCTAGGTCAGATAGGGCCAGTATACGCTATA showed a PBM binding z-score of 2.49.

Take CAAACTAGGTCACCGGAAGGTCACAGTCCGCATG: the PBM binding z-score is 6.17.

On to CACACTAGGTCAAGGTCAAAGTCGGTTTGTGCCA, for which the PBM binding z-score amounted to 7.12.

Turning to ACTATTAGTTGAGACGAGGGCAACCAATAGGTTG, the PBM binding z-score worked out at 0.56.

On to ATATGTAGGGTAGCTGGGGTCATTCAGACTAGGC, for which the PBM binding z-score was 3.69.

Regarding CCGAGTAGGATATGGGGCATTCAGGCAACGGTGA, the PBM binding z-score is -0.328.

For the sequence ATCGACAGGTCGTGAGGTGAGTATACAGAAAGGC, the PBM binding z-score stood at 1.05.

In the case of GCGTCTGGGGCATCAGCAGGTTACCATAACTTAA, the PBM binding z-score is -0.332.

CCGACTGGGGCAAGGCTACCATAACGCACAGCCA returned a PBM binding z-score of -0.0743.

In the case of CAAACTAGGTCACCGGTAGGTCAAAGTCCGCATG, the PBM binding z-score was 5.71.

Consider TCTTGTAGATCAGCAGTTTAAGAAAGCTGGCCAA, for which the PBM binding z-score stood at 0.068.

Turning to CAGCCTAGGTCAGGCCCAGTATAGGAGGAACGTT, the PBM binding z-score was 1.06.

The sequence ATATATAGGTTAGCTGGGGTCATTCAGACTAGGC registered a PBM binding z-score of 4.53.

With GCTTACGGTTCAAAGGTTATAGCATGAATAGAAT, the PBM binding z-score stood at 4.43.

AGAATGAGGTTACCGAAGATCAGGGAAACGCTTG gave a PBM binding z-score of 2.18.

With AGAATGAGGTTATCCGTAGATCAGGGAAGAAAGT, the PBM binding z-score stood at 2.59.

TGAATGAGGTTAAAGATCAGGGAACGTGGCGTCG displayed a PBM binding z-score of 3.08.

For the sequence AGAATGAGGGTATTAAGATCAGGGAATTGCGGTC, the PBM binding z-score amounted to 0.048.

CTACCAACGTGAACAAGGTCGTTGATTACTATTC: the PBM binding z-score is 0.409.

Sequence ACTAGTCGGTCAGCTGAGGTCACACACAATTCGG had a PBM binding z-score of 5.04.

CCTTGGAGGACAGAAGGTCAGAGCTGTCCGCTTT came in with a PBM binding z-score of 1.46.

As for TGTCAAGGTTCAAAGGTAACGTAAGTATCCACAC, the PBM binding z-score turned out to be 6.06.

The next experiment deals with LXRa:RXRa (NR concentration 270 nM, RXRa partner concentration 90 nM). Described as above. The method, boiled down: as §1
Sequence GCAGACAGGTGAAACGCAGATAACTCAGGGTGGC registered a PBM binding z-score of -0.00809.

AGAATGAGGTTAAGATCACGGAAACAGAATACAT: the PBM binding z-score is 1.8.

In the case of ATCGAAAGGTCGTAGGTGAGTATACCCACCCGAA, the PBM binding z-score was 4.31.

The sequence CCTATTAGTCGACCATAAGGGCAACCGAAGCTCG gave a PBM binding z-score of 0.0274.

Take ACAGACAGGTGATGGAGGTAACTCAGGCTATCAT: the PBM binding z-score was -0.199.

The sequence TCTAGCAGGCCAGAGGGTCACTCCAGAGGTACGG registered a PBM binding z-score of 0.694.

As to AGAACTAGGGCACGCTGAGTTGATAGCAGAGTAG, the PBM binding z-score was -0.0416.

In turn, CGTCAAAGTTCAAGGTAACTTAACAGAAAGCAGC returned a PBM binding z-score of 5.46.

In turn, CCTAGCAGGCCAAACTGGGTCACTCAAGGCTTGA displayed a PBM binding z-score of 0.962.

Turning to TAAATGAGGTTATAAGATCAGGGAACGTTGCAAA, the PBM binding z-score came to 2.28.

In turn, CCTACTGGGCCACGAAAGGTCATTAATTCAGTGA registered a PBM binding z-score of 4.95.

As to GCTGCTAGGTCAACTGATGGACAGCTAAAGCTCG, the PBM binding z-score was determined as 2.38.

Consider AATCGGAGGACAAAGGTCAGAGCTACGCCAGTGA, for which the PBM binding z-score was 4.44.

Turning to TCGAGTAGGTTAGTCGGGGCATTCAGCCAACATA, the PBM binding z-score is -0.201.

As for TCATATAGGTAAACAGGTGAAATTCCGTAAGTTA, the PBM binding z-score amounted to 1.

On to CGAACTAGGTCATCCAGGACAGTGAGTACATTGA, for which the PBM binding z-score stood at 2.81.

Sequence ATACCAAGGTGATCGTGAGGTCGCTGATACTAAC had a PBM binding z-score of 0.653.

TCGAGTAGGTTCGTCGGGGCATTCAGCCAACATA showed a PBM binding z-score of 0.37.

Regarding TAGCCTAGGTCAGATAGGGCCAGTATACGCTATA, the PBM binding z-score turned out to be 0.979.

As to CAAACTAGGTCACCGGAAGGTCACAGTCCGCATG, the PBM binding z-score was determined as 5.52.

In turn, CACACTAGGTCAAGGTCAAAGTCGGTTTGTGCCA returned a PBM binding z-score of 6.07.

In the case of ACTATTAGTTGAGACGAGGGCAACCAATAGGTTG, the PBM binding z-score is 0.143.

As to ATATGTAGGGTAGCTGGGGTCATTCAGACTAGGC, the PBM binding z-score stood at 4.07.

CCGAGTAGGATATGGGGCATTCAGGCAACGGTGA displayed a PBM binding z-score of -0.279.

Regarding ATCGACAGGTCGTGAGGTGAGTATACAGAAAGGC, the PBM binding z-score stood at 1.19.

GCGTCTGGGGCATCAGCAGGTTACCATAACTTAA came in with a PBM binding z-score of -0.363.

For the sequence CCGACTGGGGCAAGGCTACCATAACGCACAGCCA, the PBM binding z-score was -0.335.

Sequence CAAACTAGGTCACCGGTAGGTCAAAGTCCGCATG gave a PBM binding z-score of 4.92.

TCTTGTAGATCAGCAGTTTAAGAAAGCTGGCCAA returned a PBM binding z-score of -0.0226.

CAGCCTAGGTCAGGCCCAGTATAGGAGGAACGTT had a PBM binding z-score of 0.524.

Sequence ATATATAGGTTAGCTGGGGTCATTCAGACTAGGC gave a PBM binding z-score of 6.18.

The sequence GCTTACGGTTCAAAGGTTATAGCATGAATAGAAT yielded a PBM binding z-score of 4.34.

AGAATGAGGTTACCGAAGATCAGGGAAACGCTTG gave a PBM binding z-score of 4.55.

For the sequence AGAATGAGGTTATCCGTAGATCAGGGAAGAAAGT, the PBM binding z-score came to 2.06.

In the case of TGAATGAGGTTAAAGATCAGGGAACGTGGCGTCG, the PBM binding z-score came to 2.42.

Sequence AGAATGAGGGTATTAAGATCAGGGAATTGCGGTC gave a PBM binding z-score of 0.136.

As for CTACCAACGTGAACAAGGTCGTTGATTACTATTC, the PBM binding z-score stood at 0.657.

ACTAGTCGGTCAGCTGAGGTCACACACAATTCGG: the PBM binding z-score came out at 4.68.

Turning to CCTTGGAGGACAGAAGGTCAGAGCTGTCCGCTTT, the PBM binding z-score was found to be 1.83.

TGTCAAGGTTCAAAGGTAACGTAAGTATCCACAC registered a PBM binding z-score of 5.12.
